# Measurements from PubChem BioAssay.
# For some assays here: Measured potencies and affinities stand elsewhere. The list shows a part of the results. Activity calls are given as the source filed them.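 The calls were made as follows, unless noted: active = GFP response above 150% of the DMSO level; inconclusive = fewer than 70 events counted for a yeast strain; inactive = the rest.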
# Legend:
# [1] = target: Cell division control protein 42 homolog (Homo sapiens) (UniProt P60953); test: inhibition of fluorescent GTP binding to constitutively active Cdc42 – biochemical, multiplex bead flow cytometry, Bodipy-FL-GTP, dose response (AID 1333;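 active = fitted half-maximal concentration within the tested dose range, moderate curve steepness, a statistically real signal drop, and little compound fluorescence or tag-binding interference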)
# [2] = target: Cell division control protein 42 homolog (Homo sapiens) (UniProt P60953); test: inhibition of fluorescent GTP binding to wildtype Cdc42 – biochemical, multiplex bead flow cytometry, Bodipy-FL-GTP, dose response (AID 1334;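 active = fitted half-maximal concentration within the tested range, moderate curve steepness, significant signal drop, and little compound fluorescence or bead-linkage interference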); conditions: bead-based flow cytometry, Bodipy-FL-GTP binding to GST-Cdc42; at 100 µM (top of the series)
# [3] = test system: Ras-related protein Rab-7a (dog), GTP binding; test: blockers of fluorescent GTP binding to Rab7 – biochemical, wildtype, multiplex bead flow cytometry, dose response (AID 1336; call rule not given here)
# [4] = target: Ras-related C3 botulinum toxin substrate 1 (Homo sapiens) (UniProt P63000); test: inhibition of wildtype Rac1 nucleotide loading – biochemical, multiplex bead flow cytometry, dose response (AID 1340;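 active = dose curve with midpoint inside tested range, moderate steepness, plateau gap beyond fit error, low compound glow and bead-link interference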); conditions: GST-Rac1 beads, Bodipy-FL-GTP binding; at 100 µM (top of the series)
# [5] = target: GTPase HRas (Homo sapiens) (UniProt P01112); test: blockade of GTP loading onto mutant Ras – biochemical, activated mutant, multiplex bead flow cytometry, dose response (AID 1341;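 active = dose-response curve with midpoint inside the tested range, moderate steepness, significant amplitude and little compound fluorescence or bead-attachment interference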;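 also: GST-tagged constitutively activated Ras mutant immobilized on beads and multiplexed with other GTPases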)
# [6] = hit retest on RPL19A-GFP reporter strain – cell-based, S. cerevisiae, flow cytometry, cherry picks, mother/daughter gates, confirmation (AID 2270;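 active = GFP response below 50% of the DMSO control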); conditions: 3 h, at 10 µM, stronger effect = lower value, 100 = same GFP as DMSO wells
# [7] = yeast TOR pathway reporter LAP4-GFP change – cell-based, cherry picks, flow cytometry, mother/daughter gates, confirmation (AID 2271;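 active = GFP response above 150% of the DMSO control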;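 also: ratio of sample to DMSO plate mean so 100% equals DMSO level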); conditions: S. cerevisiae LAP4-GFP strain, 3 h, at 10 µM, stronger effect = higher value
# [8] = TOR pathway reporter MEP2-GFP, retest of hits – S. cerevisiae, flow cytometry GFP, cherry picks, confirmation (AID 2272;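 active = GFP response above 150% of the DMSO control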;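 also: ratio of well signal to plate DMSO mean so 100% equals DMSO level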); conditions: S. cerevisiae MEP2-GFP strain, 3 h, at 10 µM, stronger effect = higher value
# [9] = yeast AGP1-GFP fluorescence change, single-dose – cell-based, flow cytometry, S. cerevisiae, cherry picks, confirmation (AID 2273);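 also: median GFP channel fluorescence over the whole cell population gate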; conditions: S. cerevisiae AGP1-GFP strain, 3 h, at 10 µM
# [10] = TOR pathway CIT2 reporter hit retest – S. cerevisiae, GFP fusion, cherry picks, mother/daughter gates, confirmation (AID 2274); conditions: S. cerevisiae CIT2-GFP strain, flow cytometry, 3 h, at 10 µM, stronger effect = higher value
# [11] = target: Regulator of G-protein signaling 16 (Homo sapiens) (UniProt O15492); test: small molecules altering RGS protein interactions with GNAO1 – biochemical, multiplexed beads, flow cytometry, RGS4/7/8/16/19, primary screen (AID 1504; call rule not given here;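 also: fluorescently labeled Galpha-o bound to GDP with aluminium fluoride binding biotinylated RGS beads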); conditions: multiplexed bead flow cytometry, measured here: RGS16 interaction, at 10 µM
# [12] = target: Regulator of G-protein signaling 4 (Homo sapiens) + Guanine nucleotide-binding protein G(o) subunit alpha (Homo sapiens) (UniProt P49798+P09471); test: as above; conditions: multiplexed bead flow cytometry, at 10 µM
# [13] = target: Regulator of G-protein signaling 7 (Homo sapiens) (UniProt P49802); test: as above; conditions: multiplexed bead flow cytometry, measured here: RGS7 interaction, at 10 µM
# [14] = target: Regulator of G-protein signaling 8 (Homo sapiens) (UniProt P57771); test: as above; conditions: multiplexed bead flow cytometry, measured here: RGS8 interaction, at 10 µM
# [15] = interference with biotin-avidin bead interaction – biochemical, flow cytometry, bead-based, counter-screen for RGS protein interaction modulators (AID 1783;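 active = inhibition above 50%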;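 also: median green fluorescence of gated singlet beads compared with DMSO control wells; 0% = DMSO wells and 100% = complete loss of bead fluorescence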); conditions: streptavidin beads, fluorescein-biotin binding, at 10 µM, stronger effect = higher value
# [16] = target: Guanine nucleotide-binding protein G(o) subunit alpha (Homo sapiens) (UniProt P09471); test: retest of RGS8-Galphao interaction hits – biochemical, multiplexed bead flow cytometry, single concentration, confirmation (AID 1836; in the data active = binding response below about 72% or above about 130%; inactive = in between;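 also: Galphao activated as GDP AlF4 complex before binding bead RGS8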); conditions: bead-based flow cytometry RGS8-Galphao binding, fluorescence; at 10 µM; actives lie on both sides
# [17] = target: Guanine nucleotide-binding protein G(o) subunit alpha (Homo sapiens) (UniProt P09471); test: retest of RGS7-Galphao interaction hits – biochemical, multiplexed bead flow cytometry, single concentration, confirmation (AID 1837; in the data active = response below about 75% or above about 130%; inactive = in between;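 also: fluorescent Galphao activated with GDP and aluminum fluoride binding bead-coupled RGS7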); conditions: bead-based flow cytometry RGS7-Galphao binding; at 10 µM; actives lie on both sides
# [18] = target: Regulator of G-protein signaling 16 (Homo sapiens) + Guanine nucleotide-binding protein G(o) subunit alpha (Homo sapiens) (UniProt O15492+P09471); test: RGS16 and Galphao interaction regulators – biochemical, single concentration, multiplexed bead flow cytometry, confirmation (AID 1838; in the data active = response below about 74% or above about 130%; inactive = in between;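 also: Galphao activated as the GDP aluminium fluoride complex binding bead-coupled RGS16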); conditions: bead-based flow cytometry, at 10 µM, actives lie on both sides
# [19] = target: Guanine nucleotide-binding protein G(o) subunit alpha (Homo sapiens) (UniProt P09471); test: RGS4 and Galphao interaction regulators – biochemical, single concentration, multiplexed bead flow cytometry, confirmation (AID 1840; in the data active = binding response below about 74% or above about 130%; inactive = in between); conditions: at 10 µM, actives lie on both sides
# [20] = target: Guanine nucleotide-binding protein G(o) subunit alpha (Homo sapiens) + Regulator of G-protein signaling 19 (Homo sapiens) (UniProt P09471+P49795); test: RGS19 interaction with Gαo, hit retest – biochemical, single point, multiplexed bead flow cytometry, confirmation (AID 1841; in the data active = response below about 50% or above about 160%; inactive = in between;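 also: 100% = no compound control and 0% = blank background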); conditions: bead-based flow cytometry RGS19-Galphao binding; at 10 µM; actives lie on both sides
# [21] = measured here: daughter cell gate
# [22] = measured here: mother cell gate
# [23] = measured here: daughter cell gate response
# [24] = measured here: mother cell gate response
# Chain of Guanine nucleotide-binding protein G(o) subunit alpha (Homo sapiens) (P09471 whole entry, looked up): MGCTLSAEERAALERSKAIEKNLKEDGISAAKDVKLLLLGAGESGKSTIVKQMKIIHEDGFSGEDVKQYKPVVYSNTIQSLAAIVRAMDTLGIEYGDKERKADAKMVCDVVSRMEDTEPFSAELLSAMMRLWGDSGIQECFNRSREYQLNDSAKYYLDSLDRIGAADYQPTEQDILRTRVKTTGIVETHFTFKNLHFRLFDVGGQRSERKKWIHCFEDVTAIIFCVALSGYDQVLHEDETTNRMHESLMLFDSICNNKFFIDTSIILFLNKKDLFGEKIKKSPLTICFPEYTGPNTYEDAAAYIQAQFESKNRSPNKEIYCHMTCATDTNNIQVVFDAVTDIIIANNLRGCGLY
# Chain of Cell division control protein 42 homolog (Homo sapiens) (P60953 whole entry, looked up): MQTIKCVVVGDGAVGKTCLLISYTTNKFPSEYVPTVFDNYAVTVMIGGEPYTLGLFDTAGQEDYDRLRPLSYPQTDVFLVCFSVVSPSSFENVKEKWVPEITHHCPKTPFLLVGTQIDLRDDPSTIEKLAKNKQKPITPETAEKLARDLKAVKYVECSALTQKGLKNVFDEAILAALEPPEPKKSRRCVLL
# Chain of Regulator of G-protein signaling 4 (Homo sapiens) + Guanine nucleotide-binding protein G(o) subunit alpha (Homo sapiens) (P09471 whole entry, looked up): as the sequence (P09471 whole entry, looked up) above
# Chain of Regulator of G-protein signaling 4 (Homo sapiens) + Guanine nucleotide-binding protein G(o) subunit alpha (Homo sapiens) (P49798 whole entry, looked up): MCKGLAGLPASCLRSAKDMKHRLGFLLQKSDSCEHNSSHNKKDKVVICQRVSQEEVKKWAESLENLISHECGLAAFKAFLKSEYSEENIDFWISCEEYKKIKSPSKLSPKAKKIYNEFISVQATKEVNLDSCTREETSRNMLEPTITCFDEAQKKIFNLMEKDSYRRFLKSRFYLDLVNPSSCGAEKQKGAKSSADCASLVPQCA
# Chain of Guanine nucleotide-binding protein G(o) subunit alpha (Homo sapiens) + Regulator of G-protein signaling 19 (Homo sapiens) (P09471 whole entry, looked up): as the sequence (P09471 whole entry, looked up) above
# Chain of Guanine nucleotide-binding protein G(o) subunit alpha (Homo sapiens) + Regulator of G-protein signaling 19 (Homo sapiens) (P49795 whole entry, looked up): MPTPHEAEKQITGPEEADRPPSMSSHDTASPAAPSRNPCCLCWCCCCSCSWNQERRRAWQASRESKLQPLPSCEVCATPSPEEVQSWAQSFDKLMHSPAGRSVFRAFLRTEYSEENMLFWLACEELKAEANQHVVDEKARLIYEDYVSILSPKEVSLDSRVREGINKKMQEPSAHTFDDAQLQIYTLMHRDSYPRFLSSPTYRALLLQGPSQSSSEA
# Chain of Regulator of G-protein signaling 16 (Homo sapiens) + Guanine nucleotide-binding protein G(o) subunit alpha (Homo sapiens) (O15492 whole entry, looked up): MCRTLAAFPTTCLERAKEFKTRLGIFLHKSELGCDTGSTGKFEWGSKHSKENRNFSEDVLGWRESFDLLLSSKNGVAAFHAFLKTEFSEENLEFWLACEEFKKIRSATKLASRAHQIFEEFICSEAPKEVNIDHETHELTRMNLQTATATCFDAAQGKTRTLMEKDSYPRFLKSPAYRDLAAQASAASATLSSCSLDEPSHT
# Chain of Regulator of G-protein signaling 16 (Homo sapiens) + Guanine nucleotide-binding protein G(o) subunit alpha (Homo sapiens) (P09471 whole entry, looked up): as the sequence (P09471 whole entry, looked up) above
structure (smiles),measurement,setting,value
Cc1cc(C)cc(N2C(=O)NC(=O)/C(=C\C=C\c3ccco3)C2=O)c1,outcome,[1],inactive
same,"fluorescence, percent of control (lower = inhibition)",[2],32.8%
same,outcome,[3],inactive
same,"GTP binding signal, raw median fluorescence (lower = inhibition) (MCF (arbitrary fluorescence units))",[4],206
same,outcome,[5],inactive
CC12CN3CC(C)(CN(C1)C31CCOCC1)C2=O,GFP response vs DMSO,[6],95.6% (inactive)
same,GFP response vs DMSO,[6]; [21],96.9%
same,GFP response vs DMSO,[6]; [22],96.6%
same,GFP response relative to DMSO,[7],99.2% (inactive)
same,GFP response relative to DMSO,[7]; [23],97.6%
same,GFP response relative to DMSO,[7]; [24],100%
same,GFP response vs DMSO,[8],96.2% (inactive)
same,"GFP response, % of DMSO",[9],99.5% (inactive)
same,"GFP response, % of DMSO",[10],101% (inactive)
same,"GFP response, % of DMSO",[10]; [21],103%
same,"GFP response, % of DMSO",[10]; [22],101%
O=C1C(=O)c2ccccc2-c2ccccc21,GFP response vs DMSO,[6],122% (inactive)
same,GFP response vs DMSO,[6]; [21],106%
same,GFP response vs DMSO,[6]; [22],116%
same,GFP response relative to DMSO,[7],171% (active)
same,GFP response relative to DMSO,[7]; [23],143%
same,GFP response relative to DMSO,[7]; [24],169%
same,GFP response vs DMSO,[8],117% (inactive)
same,"GFP response, % of DMSO",[9],126% (inactive)
same,"GFP response, % of DMSO",[10],88.7% (inactive)
same,"GFP response, % of DMSO",[10]; [21],89.9%
same,"GFP response, % of DMSO",[10]; [22],82.6%
Cc1nn(Cc2ccccc2)c(Cl)c1C(=O)O,"fluorescence, percent of control (lower = inhibition)",[2],45.4%
same,"GTP binding signal, raw median fluorescence (lower = inhibition) (MCF (arbitrary fluorescence units))",[4],270
same,outcome,[5],inactive
CC(C)N(CC#CCC1(O)c2ccccc2-c2ccccc21)C(C)C,RGS16–Galpha-o binding response,[11],180%
same,RGS4–Galpha-o binding response,[12],106% (active)
same,RGS7–Galpha-o binding response,[13],107%
same,RGS8–Galpha-o binding response,[14],122%
same,inhibition,[15],0.7% (inactive)
same,binding response (% of control),[16],98.5% (inactive)
same,response (percent of control binding),[17],99.5% (inactive)
same,response (% of control binding),[18],101% (inactive)
same,binding response (% of control),[19],99.5% (inactive)
same,response (percent of control binding),[20],110% (inactive)
O=C(O)c1cn(Cc2ccc(F)cc2)c2ccccc12,outcome,[1],inactive
same,"fluorescence, percent of control (lower = inhibition)",[2],106%
same,outcome,[3],inactive
same,"GTP binding signal, raw median fluorescence (lower = inhibition) (MCF (arbitrary fluorescence units))",[4],91.8
same,outcome,[5],inactive
C[C@]12CCC(=O)C=C1CC[C@@H]1[C@@H]2CC[C@]2(C)C(=O)CC[C@@H]12,GFP response vs DMSO,[6],96.8% (inactive)
same,GFP response vs DMSO,[6]; [21],95.1%
same,GFP response vs DMSO,[6]; [22],97.7%
same,GFP response relative to DMSO,[7],102% (inactive)
same,GFP response relative to DMSO,[7]; [23],102%
same,GFP response relative to DMSO,[7]; [24],101%
same,GFP response vs DMSO,[8],94.1% (inactive)
same,"GFP response, % of DMSO",[9],91.2% (inactive)
same,"GFP response, % of DMSO",[10],98.3% (inactive)
same,"GFP response, % of DMSO",[10]; [21],97.2%
same,"GFP response, % of DMSO",[10]; [22],99.7%
